From PubChem BioAssay AID1159580 (chemical genetic matrix, 2015)
The whole screen tested about 5,500 compounds, of which about 2,000 (36%) were called active. Inconclusive results (about 18%) are left out. This is one part of the list. A number with no mark means an inactive call. Rule as the data show it: active = normalized growth mostly below about 0.91 (no sharp cut-off); inconclusive = no clear call, values can overlap the other calls; inactive = mostly above about 0.92.

Test: chemical genetic growth profiling, strain panel (AID 1159580);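 also: tested at 20 µM; growth read once vehicle control cultures reached saturation at 30 °C; 1 = growth at the plate median or of vehicle wells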
Conditions: growth OD
[1] = S. cerevisiae deletion strains, locus YBR021W, strain FUR4, stronger effect = lower value
[2] = S. cerevisiae deletion strains, locus YBR229C, strain ROT2, stronger effect = lower value
[3] = S. cerevisiae deletion strains, locus YCL029C, strain bik1, stronger effect = lower value
[4] = S. cerevisiae deletion strains, locus YDL035C, strain GPR1, stronger effect = lower value
[5] = S. cerevisiae deletion strains, locus YDL074C, strain BRE1, stronger effect = lower value
[6] = S. cerevisiae deletion strains, locus YDL101C, strain DUN1, stronger effect = lower value
[7] = S. cerevisiae deletion strains, locus YDL185W, strain tfp1, stronger effect = lower value
[8] = S. cerevisiae deletion strains, locus YDL192W, strain arf1, stronger effect = lower value
[9] = S. cerevisiae deletion strains, locus YDR101C, strain arx1, stronger effect = lower value
[10] = S. cerevisiae deletion strains, locus YDR162C, strain NBP2, stronger effect = lower value
[11] = S. cerevisiae deletion strains, locus YDR318W, strain mcm21, stronger effect = lower value
[12] = S. cerevisiae deletion strains, locus YDR388W, stronger effect = lower value
[13] = S. cerevisiae deletion strains, locus YDR502C, strain sam2, stronger effect = lower value
[14] = S. cerevisiae deletion strains, locus YEL061C, strain CIN8, stronger effect = lower value
[15] = S. cerevisiae deletion strains, locus YER110C, stronger effect = lower value
[16] = S. cerevisiae deletion strains, locus YER155C, strain BEM2, stronger effect = lower value
[17] = S. cerevisiae deletion strains, locus YER167W, strain BCK2, stronger effect = lower value
[18] = S. cerevisiae deletion strains, locus YGL078C, strain dbp3, stronger effect = lower value
[19] = S. cerevisiae deletion strains, locus YGL086W, strain mad1, stronger effect = lower value
[20] = S. cerevisiae deletion strains, locus YGL248W, strain PDE1, stronger effect = lower value
[21] = S. cerevisiae deletion strains, locus YGR135W, strain pre9, stronger effect = lower value
[22] = S. cerevisiae deletion strains, locus YGR252W, strain gcn5, stronger effect = lower value
[23] = S. cerevisiae deletion strains, locus YHR030C, strain SLT2, stronger effect = lower value
[24] = S. cerevisiae deletion strains, locus YHR079C, strain IRE1 (second series), stronger effect = lower value
[25] = S. cerevisiae deletion strains, locus YHR094C, strain hxt1, stronger effect = lower value
[26] = S. cerevisiae deletion strains, locus YHR129C, strain ARP1, stronger effect = lower value
[27] = S. cerevisiae deletion strains, locus YHR200W, strain rpn10, stronger effect = lower value
[28] = S. cerevisiae deletion strains, locus YIL066C, strain RNR3, stronger effect = lower value
[29] = S. cerevisiae deletion strains, locus YIL073C, strain SPO22, stronger effect = lower value
[30] = S. cerevisiae deletion strains, locus YIL125W, strain kgd1, stronger effect = lower value
[31] = S. cerevisiae deletion strains, locus YIR030C, strain dcg1, stronger effect = lower value
[32] = S. cerevisiae deletion strains, locus YJL095W, strain BCK1, stronger effect = lower value
[33] = S. cerevisiae deletion strains, locus YJL134W, strain LCB3, stronger effect = lower value
[34] = S. cerevisiae deletion strains, locus YJL168C, strain set2, stronger effect = lower value
[35] = S. cerevisiae deletion strains, locus YJL187C, strain SWE1 (second series), stronger effect = lower value
[36] = S. cerevisiae deletion strains, locus YJR043C, strain POL32, stronger effect = lower value
[37] = S. cerevisiae deletion strains, locus YJR075W, strain HOC1, stronger effect = lower value
[38] = S. cerevisiae deletion strains, locus YKL009W, strain mrt4, stronger effect = lower value
[39] = S. cerevisiae deletion strains, locus YKL068W, stronger effect = lower value
[40] = S. cerevisiae deletion strains, locus YKL085W, strain MDH1 (second series), stronger effect = lower value
[41] = S. cerevisiae deletion strains, locus YKL085W, strain MDH1, stronger effect = lower value
[42] = S. cerevisiae deletion strains, locus YKL190W, strain CNB1, stronger effect = lower value
[43] = S. cerevisiae deletion strains, locus YKR001C, strain vps1, stronger effect = lower value
[44] = S. cerevisiae deletion strains, locus YLR039C, strain RIC1, stronger effect = lower value
[45] = S. cerevisiae deletion strains, locus YLR058C, strain SHM2, stronger effect = lower value
[46] = S. cerevisiae deletion strains, locus YLR102C, strain apc9, stronger effect = lower value
[47] = S. cerevisiae deletion strains, locus YLR262C, strain YPT6, stronger effect = lower value
[48] = S. cerevisiae deletion strains, locus YLR268W, strain sec22, stronger effect = lower value
[49] = S. cerevisiae deletion strains, locus YLR330W, strain CHS5, stronger effect = lower value
[50] = S. cerevisiae deletion strains, locus YLR342W, strain FKS1 (second series), stronger effect = lower value
[51] = S. cerevisiae deletion strains, locus YLR371W, strain rom2, stronger effect = lower value
[52] = S. cerevisiae deletion strains, locus YLR418C, strain cdc73, stronger effect = lower value
[53] = S. cerevisiae deletion strains, locus YML016C, strain PPZ1, stronger effect = lower value
[54] = S. cerevisiae deletion strains, locus YML032C, strain rad52, stronger effect = lower value
[55] = S. cerevisiae deletion strains, locus YML124C, strain tub3, stronger effect = lower value
[56] = S. cerevisiae deletion strains, locus YMR078C, strain ctf18, stronger effect = lower value
[57] = S. cerevisiae deletion strains, locus YMR223W, strain ubp8, stronger effect = lower value
[58] = S. cerevisiae deletion strains, locus YMR263W, strain SAP30, stronger effect = lower value
[59] = S. cerevisiae deletion strains, locus YMR307W, strain GAS1, stronger effect = lower value
[60] = S. cerevisiae deletion strains, locus YNL067W, strain RPL9B, stronger effect = lower value
[61] = S. cerevisiae deletion strains, locus YNL153C, strain GIM3, stronger effect = lower value
[62] = S. cerevisiae deletion strains, locus YNL233W, strain BNI4, stronger effect = lower value
[63] = S. cerevisiae deletion strains, locus YNL250W, strain rad50, stronger effect = lower value
[64] = S. cerevisiae deletion strains, locus YNL271C, strain bni1, stronger effect = lower value
[65] = S. cerevisiae deletion strains, locus YNL298W, strain CLA4, stronger effect = lower value
[66] = S. cerevisiae deletion strains, locus YNL307C, strain MCK1, stronger effect = lower value
[67] = S. cerevisiae deletion strains, locus YNL322C, strain KRE1, stronger effect = lower value
[68] = S. cerevisiae deletion strains, locus YNR052C, strain pop2, stronger effect = lower value
[69] = S. cerevisiae deletion strains, locus YOL012C, strain htz1
[70] = S. cerevisiae deletion strains, locus YOL147C, strain pex11, stronger effect = lower value
[71] = S. cerevisiae deletion strains, locus YOR061W, strain CKA2, stronger effect = lower value
[72] = S. cerevisiae deletion strains, locus YOR069W, strain VPS5, stronger effect = lower value
[73] = S. cerevisiae deletion strains, locus YOR136W, strain idh2, stronger effect = lower value
[74] = S. cerevisiae deletion strains, locus YOR144C, strain elg1, stronger effect = lower value
[75] = S. cerevisiae deletion strains, locus YOR184W, strain ser1, stronger effect = lower value
[76] = S. cerevisiae deletion strains, locus YOR316C, strain cot1, stronger effect = lower value
[77] = S. cerevisiae deletion strains, locus YPR119W, strain clb2, stronger effect = lower value
[78] = S. cerevisiae deletion strains, locus YPR141C, strain kar3, stronger effect = lower value
[79] = S. cerevisiae deletion strains, locus YPR163C, strain tif3, stronger effect = lower value
[80] = S. cerevisiae deletion strains, locus YPR167C, strain met16, stronger effect = lower value
[81] = S. cerevisiae deletion strains, strain wtn01, stronger effect = lower value
[82] = S. cerevisiae deletion strains, locus YPL055C, strain LGE1, stronger effect = lower value

COc1ccccc1-c1cc(=O)c2c(OC)cccc2o1
normalized growth [1]: 0.99
normalized growth [2]: 0.973
normalized growth [3]: 1
normalized growth [4]: 0.953
normalized growth [5]: 0.923
normalized growth [6]: 0.966
normalized growth [7]: 0.987
normalized growth [8]: 0.892 (active)
normalized growth [9]: 0.987
normalized growth [10]: 0.95
normalized growth [11]: 0.935
normalized growth [12]: 0.985
normalized growth [13]: 0.944
normalized growth [14]: 0.977
normalized growth [15]: 0.977
normalized growth [16]: 1.01
normalized growth [17]: 0.996
normalized growth [18]: 0.983
normalized growth [19]: 0.99
normalized growth [20]: 0.942
normalized growth (S. cerevisiae deletion strains, locus YGR078C, strain PAC10, stronger effect = lower value): 0.938
normalized growth [21]: 0.915
normalized growth [22]: 0.776
normalized growth [23]: 0.991
normalized growth [24]: 0.979
normalized growth [25]: 0.996
normalized growth [26]: 0.967
normalized growth [27]: 0.98
normalized growth [28]: 0.961
normalized growth [29]: 0.931
normalized growth [30]: 1.01
normalized growth [31]: 0.969
normalized growth [32]: 0.773 (active)
normalized growth [33]: 0.988
normalized growth [34]: 0.971
normalized growth [35]: 0.954
normalized growth [36]: 0.999
normalized growth [37]: 0.987
normalized growth [38]: 0.968
normalized growth [39]: 0.993
normalized growth [40]: 0.982
normalized growth [41]: 0.982
normalized growth [42]: 0.972
normalized growth [43]: 0.916
normalized growth [44]: 0.872
normalized growth [45]: 0.96
normalized growth [46]: 0.988
normalized growth [47]: 0.815
normalized growth [48]: 0.98
normalized growth [49]: 0.976
normalized growth [50]: 0.894
normalized growth [51]: 0.979
normalized growth [52]: 0.77 (active)
normalized growth [53]: 0.983
normalized growth [54]: 0.951
normalized growth [55]: 0.983
normalized growth [56]: 0.969
normalized growth [57]: 0.916
normalized growth [58]: 0.958
normalized growth [59]: 0.72
normalized growth [60]: 0.982
normalized growth [61]: 0.974
normalized growth [62]: 0.922
normalized growth [63]: 0.999
normalized growth [64]: 0.969
normalized growth [65]: 0.965
normalized growth [66]: 0.88 (active)
normalized growth [67]: 0.978
normalized growth [68]: 0.958
normalized growth (S. cerevisiae deletion strains, locus YOL006C, strain TOP1, stronger effect = lower value): 0.762
normalized growth [69]: 1.44
normalized growth [70]: 0.975
normalized growth [71]: 0.972
normalized growth [72]: 0.982
normalized growth [73]: 1
normalized growth [74]: 0.996
normalized growth [75]: 0.837 (active)
normalized growth [76]: 0.992
normalized growth (S. cerevisiae deletion strains, locus YPL241C, strain CIN2, stronger effect = lower value): 0.974
normalized growth [77]: 0.982
normalized growth [78]: 0.987
normalized growth [79]: 0.964
normalized growth [80]: 0.969
normalized growth [81]: 1
normalized growth (S. cerevisiae strains, strain wild type, stronger effect = lower value): 0.975

COc1cccc(-c2cc(=O)c3ccccc3o2)c1N
normalized growth (S. cerevisiae deletion strains, locus YAL040C, strain CLN3, stronger effect = lower value): 0.905
normalized growth (S. cerevisiae deletion strains, locus YCL061C, strain MRC1 (second series), stronger effect = lower value): 1
normalized growth (S. cerevisiae deletion strains, locus YDR363W, strain ESC2, stronger effect = lower value): 1.04
normalized growth (S. cerevisiae deletion strains, locus YER002W, strain NOP16, stronger effect = lower value): 1.02
normalized growth [37]: 0.992
normalized growth [58]: 0.997
normalized growth [59]: 0.992
normalized growth (S. cerevisiae deletion strains, locus YNL175C, strain NOP13, stronger effect = lower value): 0.922
normalized growth (S. cerevisiae deletion strains, locus YNL197C, strain WHI3, stronger effect = lower value): 0.937
normalized growth (S. cerevisiae deletion strains, locus YNL224C, strain SQS1, stronger effect = lower value): 0.907 (active)
normalized growth [67]: 1.01
normalized growth (S. cerevisiae deletion strains, locus YOR083W, strain WHI5 (second series), stronger effect = lower value): 0.807 (active)
normalized growth [82]: 1.01

COc1ccccc1-c1cc(=O)c2cccc(OC)c2o1
normalized growth [1]: 0.795 (active)
normalized growth [2]: 0.972
normalized growth [3]: 0.987
normalized growth [4]: 0.894
normalized growth [5]: 0.824
normalized growth [6]: 0.909
normalized growth (S. cerevisiae deletion strains, locus YDL134C, strain PPH21, stronger effect = lower value): 0.865 (active)
normalized growth [7]: 0.986
normalized growth [8]: 0.867 (active)
normalized growth [9]: 0.928
normalized growth [10]: 0.857
normalized growth [11]: 0.915 (active)
normalized growth [12]: 0.97
normalized growth [13]: 0.906 (active)
normalized growth [14]: 0.902 (active)
normalized growth [15]: 1.01
normalized growth [16]: 0.93
normalized growth [17]: 0.899 (active)
normalized growth [18]: 0.991
normalized growth [19]: 0.908 (active)
normalized growth [20]: 0.865 (active)
normalized growth [21]: 0.869 (active)
normalized growth (S. cerevisiae deletion strains, locus YGR229C, strain SMI1, stronger effect = lower value): 0.617 (active)
normalized growth [22]: 0.714 (active)
normalized growth [23]: 0.753 (active)
normalized growth [24]: 0.993
normalized growth [25]: 1
normalized growth [26]: 0.882 (active)
normalized growth [27]: 0.939
normalized growth [28]: 0.814 (active)
normalized growth [29]: 0.875
normalized growth [30]: 0.989
normalized growth [31]: 0.977
normalized growth [32]: 0.562 (active)
normalized growth [33]: 0.974
normalized growth [34]: 0.977
normalized growth [35]: 0.885
normalized growth [36]: 0.864
normalized growth [38]: 0.978
normalized growth [39]: 0.998
normalized growth [40]: 0.977
normalized growth [41]: 0.977
normalized growth [42]: 0.938
normalized growth [43]: 0.855 (active)
normalized growth [44]: 0.84
normalized growth [45]: 0.911
normalized growth [46]: 1.01
normalized growth [47]: 0.855
normalized growth [48]: 0.924
normalized growth [49]: 0.798 (active)
normalized growth [50]: 0.732 (active)
normalized growth [51]: 0.839 (active)
normalized growth [52]: 0.642 (active)
normalized growth [53]: 0.956
normalized growth [54]: 0.92
normalized growth [55]: 0.972
normalized growth [56]: 0.986
normalized growth [57]: 0.886 (active)
normalized growth [59]: 0.843
normalized growth [60]: 0.896
normalized growth [61]: 0.903
normalized growth [62]: 0.795 (active)
normalized growth [63]: 0.997
normalized growth [64]: 0.983
normalized growth [65]: 0.963
normalized growth [66]: 0.758 (active)
normalized growth [68]: 0.964
normalized growth [69]: 1.7
normalized growth [70]: 0.924 (active)
normalized growth [71]: 0.976
normalized growth [72]: 0.951
normalized growth [73]: 0.992
normalized growth [74]: 0.967
normalized growth [75]: 0.758 (active)
normalized growth [76]: 0.991
normalized growth [82]: 0.826
normalized growth [77]: 1
normalized growth [78]: 1
normalized growth [79]: 0.924
normalized growth [80]: 0.964
normalized growth [81]: 0.918
